Screening results from PubChem BioAssay.
Vaccinia mCherry = inhibitors of vaccinia virus infection (mCherry reporter signal) | Vaccinia virus mCherry reporter infection, fluorescence | Potency, µM (top dose mostly 36.5 µM), hits mostly inhibitors | actives 0.63% (n = 310,000) | AID 720579; calls by dose curve; tested in A549 cells; further: nearly all actives have a fitted effect of over 35% in size
Vaccinia Venus = inhibitors of vaccinia virus (Venus reporter). Vaccinia virus Venus reporter expression, fluorescence. Potency, µM (series often up to 36.5 µM), most hits filed as inhibitors. actives 0.46% (n = 330,000). AID 720580; calls by dose curve; tested in A549 cells; further: nearly all actives have a fitted effect of over 30% in size
HCV inh = blocks hepatitis C virus. Huh7.5.1 HCVcc-Cre infection, luciferase reporter, 44 h. Potency, µM (highest dose often 41.8 µM), most hits filed as inhibitors. actives 3.4% (n = 340,000)
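HCVcc-Cre virus at an moi near 0.5 was added right after compound to cells cultured 4 h from seeding (1,000 cells/well). Luciferase activity was determined 44 h later, 15 min after substrate addition at RT.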
FMDV inh = foot and mouth disease virus antiviral activity. Potency, µM (top dose mostly 57.9 µM), hits mostly inhibitors. FMDV antiviral cell-based qHTS. AID 1159524. actives 1.2% (n = 410,000); calls by dose curve; tested in HEK293T cells; further: read-out not given here; nearly all actives have a fitted effect of over 45% in size
HCMV antiviral = blocks human cytomegalovirus replication. actives 4.5% (n = 410,000). AID 1259415. activity change, negative = inhibition, % at 57.5 µM. HFF cells, HCMV-luciferase reporter, 72 h; active compounds read low; in the data active means activity change below about -60%; inconclusive means no clear call, values can overlap the other calls; inactive means above about -39%
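Two compound doses tested in HFFs infected with HCMV-luciferase, MOI 1 PFU/cell, 72 h at 37C. Lysate luminescence read with OneGlo; data normalized against buffer-only and 10uM Salinomycin inhibitor controls.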
Sm TGR inh = blocks Schistosoma mansoni thioredoxin glutathione reductase; Q962Y6; purified TGR, DTNB reduction, TNB absorbance 405 nm; Potency, µM (highest dose often 114 µM), hits mostly inhibitors; actives 3% (n = 360,000); AID 485364; further: nearly all actives have a fitted effect of over 60% in size
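First, TGR (20 nM dispensed) and NADPH were mixed with compound. Second, a 15 min room-temperature incubation followed. Third, further NADPH and then DTNB were added to start the reaction. Finally, TNB absorbance was monitored kinetically.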
A number is an active result; i = inactive; ? = inconclusive; nt = no result shown; ! = not active in a repeat; [ ] = dose if it differs, or a comment. This is a sample that favours compounds with a hit; in the whole collection about 9.3% have one here. Unless noted, the call rests on the fitted dose curve; in most records, active means well fitted curve in the direction sought with a large enough effect; inconclusive means small, poorly fitted or top-dose-only effect, or another doubt; inactive means no such curve, though single readings can be large; an effect the other way counts as inactive or inconclusive.

SMILES | Vaccinia mCherry | Vaccinia Venus | HCV inh | FMDV inh | HCMV antiviral | Sm TGR inh
CC(C)c1ccc(Cc2cn3cc(-c4cc5ccccc5oc4=O)nc3s2)cc1 | ? | ? | nt | i | -78.3 | i
N#Cc1c(N)nc(Sc2ccc(Cl)cc2)c(C#N)c1-c1ccccc1Cl | ? | i | 11µM | 28µM | -78 | i
O=C(c1ccc(S(=O)(=O)NCC2CCCO2)cc1)N1CCN(c2ccccc2F)CC1 (configuration not stated) | nt | nt | i | i | i | i
COc1cc2ccc(C(C)=NNC(N)=S)cc2cc1OC | 6.31µM | ? | nt | i | i | nt
COc1cccc(Nc2nc(N)c([N+](=O)[O-])c(NCc3ccccc3)n2)c1 | nt | nt | ? | ? | ? | i
Cc1cc(Nc2ccc(C)c(C)c2)c2ccccc2n1 | ? | i | ? | i | -63.3 | i
O=C1NN(c2ccccc2)C(=O)C1=Cc1ccccc1O | i | i | nt | i | i | nt
Cc1ccc(NC(=O)c2cc(S(=O)(=O)N3CCCCC3)cs2)cc1 | i | ? | ? | nt | -81.2 | i
O=C(NC1CCCC1)C(c1ccccc1F)N(C(=O)c1ccco1)C1CCCC1 (configuration not stated) | nt | i | ? | i | i | i
Cc1ccc(OCC(=O)c2cc(C)n(CC(F)(F)F)c2C)c([N+](=O)[O-])n1 | i | i | ? | i | i | i
Cc1ccccc1OCc1nnc(SCC(=O)Nc2c(C)n(C)n(-c3ccccc3)c2=O)n1-c1ccccc1 | i | i | i | ? | i | i
COc1ccc(OC)c(-c2nnc3n2N=C(c2ccc(OC)c(OC4CCCC4)c2)CS3)c1 | nt | nt | nt | ? | -88 | nt
COc1ccccc1/C=N/Nc1nncc2ccccc12 | i | i | i | i | i | i
Cc1ccc(Cl)cc1N(C)C(=O)c1sc2nc3n(c(=O)c2c1C)CCCC3 | i | i | nt | i | i | i
COc1ccc(NC(=O)CSc2nc3ccccc3n2CC(=O)NCc2ccc(F)cc2)cc1 | i | i | nt | i | i | i
O=C(/C=C/c1c(Cl)cccc1Cl)N1CCN(c2ncccn2)CC1 | nt | i | i | i | i | i
COCC(=O)Nc1sc2c(c1C(=O)OC)CCCC2 | nt | nt | 7.08µM | i | i | i
CCOc1ccc(C(=O)c2cc([N+](=O)[O-])ccc2N2CCOCC2)cc1 | ? | ? | i | ? | -90.3 | i
O=C(Cc1cccs1)N1CCCC(c2nc3c(nnn3Cc3cccc(Cl)c3)c(=O)[nH]2)C1 (configuration not stated) | nt | nt | i | ? | i | i
FC(F)(F)c1cccc(N2CCN(C(=S)NCC3CCCO3)CC2)c1 (configuration not stated) | i | i | 11.2µM | ? | -65.0 | i
Cc1cc(N2CCCCC2)nc(NCc2ccccc2)n1 | ? | ? | ? | 32µM | -64 | i
CCCCCn1c(CN(C)Cc2ccccc2)nc2c1c(=O)n(C)c(=O)n2C | nt | nt | 14µM! | i | i | i
COc1ccc(-c2cc(C(F)(F)F)nc(S(=O)(=O)CCCC(=O)Nc3cc(C)on3)n2)cc1OC | i | i | ? | 12.6µM | i | ?
Cc1cc(NCc2ccccc2)c2ccccc2n1 | nt | nt | 11.2µM | ? | ? | i
COc1ccc(C(CNC(=O)c2oc3ccc(Br)cc3c2C)N2CCCCC2)cc1 (configuration not stated) | i | i | 12.6µM | i | i | i
SMILES | Vaccinia mCherry | Vaccinia Venus | HCV inh | FMDV inh | HCMV antiviral | Sm TGR inh
Cn1nc(CC(=O)Nc2cccc3ncccc23)c2ccccc2c1=O | ? | ? | ? | ? | -66.6 | i
CCC(=O)NC(=S)Nc1ccc(NC(=O)c2ccccc2[N+](=O)[O-])cc1 | i | i | ? | i | i | i
CC(C)(C)NC(=O)C1CC(=O)OC12CCOC(C)(C)C2 (configuration not stated) | nt | nt | i | i | i | nt
COc1cccc(-c2csc(-c3c(N)c(C(=O)c4ccc5c(c4)OCO5)n4ccccc34)n2)c1 | i | i | nt | i | i | i
Fc1ccc(-c2nc(-c3cccs3)c(-c3cccs3)[nH]2)cc1 | i | i | nt | i | i | i
CCn1cc(C(=O)NCc2ccccc2OC)c(=O)c2cc(S(=O)(=O)N3CCCCCC3)ccc21 | i | i | nt | i | i | i
COC(CNC(=O)C1CCN(S(=O)(=O)c2ccc3nc4c(c(C(=O)O)c3c2)CC(C)CC4)CC1)OC (configuration not stated) | nt | nt | i | i | i | i
CCn1nnnc1NC(=O)c1cccc(OC)c1 | i | i | i | i | i | i
CCO[C@@H]1OC(C(=O)Nc2ccccc2)=C[C@H](c2csc3ccccc23)[C@H]1CCCO | i | ? | i | i | i | i
COc1ccc(C(c2c(O)cc(C)n(Cc3ccco3)c2=O)N2CCCCC2)cc1OC (configuration not stated) | i | i | nt | i | i | 7.9µM
Cc1ccc(S(=O)(=O)CCSc2nccn2C)cc1 | i | i | i | i | i | i
COc1ccc(C(CC(=O)O)NC(=O)C(c2ccccc2)c2ccccc2)cc1 (configuration not stated) | i | i | i | i | nt | i
CCOc1ccc(OCC(=O)N(CCC2=CCCCC2)c2c(N)n(Cc3ccccc3)c(=O)[nH]c2=O)cc1 | nt | nt | i | nt | -84.2 | i
Cc1cc(O)c(CN(C)C)c2c1C(=O)/C(=C/c1ccco1)O2 | nt | nt | i | i | i | 4µM
CC1CCCCN1S(=O)(=O)c1ccc([N+](=O)[O-])cc1 (configuration not stated) | nt | nt | i | i | ? | i
COc1cc(-c2nnc(CSc3nnc(Nc4ccc(Oc5ccccc5)cc4)s3)o2)cc(OC)c1OC | ? | i | 5.6µM | i | ? | i
COc1cc(Cl)c(C)cc1NC(=O)COC(=O)C1=NN(c2ccccc2)C(=O)CC1 | nt | nt | i | i | i | nt
Cc1ccc(CSc2ccc(-c3ccco3)nn2)cc1 | i | i | i | i | i | ?
CCN(C(=O)C1CSC2(C)CCC(=O)N12)c1nc2c(C)cccc2s1 (configuration not stated) | i | i | i | i | i | i
O=C(C[n+]1cccc(Br)c1)c1ccccc1 | i | i | i | i | i | i
COC(=O)c1ccc(NC(=O)CC2C(=O)N(c3ccc(Cl)cc3)C(=O)N2Cc2ccco2)cc1 (configuration not stated) | i | i | nt | i | i | i
CCCN(CCC)CCCNC(=O)c1cn(CC)c2ccc(S(=O)(=O)N(C)C3CCCCC3)cc2c1=O | i | i | ? | i | -81.5! | i
Cc1ccsc1/C=C/c1ccc2cccc(O)c2n1 | nt | nt | 13µM | i | i | i
CC(=O)c1ccc(NC(=O)c2sc3nc4c(cc3c2N)N2CCC4CC2)cc1 | i | i | nt | ? | i | i
Cc1ccccc1CN1CCc2c(OCC(=O)N3CCCc4ccccc43)cccc2C1=O | i | ? | 13µM | 40µM | -62 | i
SMILES | Vaccinia mCherry | Vaccinia Venus | HCV inh | FMDV inh | HCMV antiviral | Sm TGR inh
Oc1ccc(CN2CCCCC2)c2cccnc12 | i | ? | 6.31µM | nt | -68.4 | i
O=C1C=CC(=O)C=C1 | i | i | i | i | i | nt
Cc1ccc(-c2nn[nH]n2)o1 | nt | nt | i | i | i | 44.7µM
Cc1ncc(CSc2nnnn2-c2ccccc2)c(N)n1 | i | i | i | nt | i | 44.7µM
COc1ccc(-c2c3c(cc(C)[n+]2[O-])oc2ccc(OC)cc23)cc1 | i | i | i | 28.2µM | -91.4 | i
N#C/C=C/C(=C\Nc1ccc(Cl)cc1)S(=O)(=O)c1ccccc1 | ? | i | i | i | ? | ?
Cc1ccc(-c2noc(CCC(=O)N3CCN(c4cccc(C(F)(F)F)c4)CC3)n2)cc1 | nt | ? | 11.2µM! | ? | i | i
